Several values for one entry are separate records, joined by “and”; a condition that tells them apart may be missing. Identical values can stand only once. Records with an inconclusive call do not appear. Activity calls are given as the source filed them. Unless noted, the call rests on the fitted dose curve.
Tests used:
[1] = Nuclear factor erythroid 2-related factor 2/antioxidant responsive element (Nrf2/ARE) small molecule agonists: qHTS cell viability counter screen in human keratinocytes (AID 1919968; active means well fitted curve in the direction sought with a large enough effect in the repeat runs; an effect the other way counts as inactive or inconclusive; further: nearly all actives have a fitted effect of over 55% in size; further: potency means the concentration at half of the fitted maximal effect)
How it was run: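 KeratinoSens HaCaT cells, 1,500/well, preincubated 5 h, then exposed to compounds in DMSO for 23 h at 37 C/5% CO2. Viability read as CellTiter-Fluor fluorescence after 1 h, in the same wells as the ARE-luciferase read.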

[2] = target: Gonadotropin-releasing hormone receptor (Homo sapiens) (UniProt P30968); assay: Human gonadotropin-releasing hormone receptor (GnRHR) small molecule agonists, calcium flux assay in GnRHR-HEK293 cells (AID 1920063); further: nearly all actives have a fitted effect of over 35% in size
Gonadotropin-releasing hormone receptor (Homo sapiens), sequence (P30968 whole entry, looked up): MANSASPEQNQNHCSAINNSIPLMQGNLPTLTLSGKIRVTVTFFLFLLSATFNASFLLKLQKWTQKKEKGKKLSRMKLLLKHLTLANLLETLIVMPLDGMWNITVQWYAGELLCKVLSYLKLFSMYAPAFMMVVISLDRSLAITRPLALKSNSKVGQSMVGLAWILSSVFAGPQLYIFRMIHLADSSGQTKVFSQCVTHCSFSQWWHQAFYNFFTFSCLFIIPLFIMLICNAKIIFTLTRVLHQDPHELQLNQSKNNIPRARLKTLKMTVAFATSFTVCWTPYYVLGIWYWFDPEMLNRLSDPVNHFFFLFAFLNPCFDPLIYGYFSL
How it was run: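 HEK293 cells stably expressing human GnRHR were dye-loaded for 1 h at 37 C. Compound was added in agonist mode and fluorescence (Ex/Em 480/540) recorded kinetically for 3 min. Fifteen concentrations, triplicates.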

[3] = target: KiSS-1 receptor (Homo sapiens) (UniProt Q969F8); assay: Human kisspeptin (KISS1R) small molecule agonists, calcium flux assay in KISS1R-HEK293 cells (AID 1920064; active means well fitted curve in the direction sought with a large enough effect in the repeat runs; an effect the other way counts as inactive or inconclusive)
KiSS-1 receptor (Homo sapiens), sequence (Q969F8 whole entry, looked up): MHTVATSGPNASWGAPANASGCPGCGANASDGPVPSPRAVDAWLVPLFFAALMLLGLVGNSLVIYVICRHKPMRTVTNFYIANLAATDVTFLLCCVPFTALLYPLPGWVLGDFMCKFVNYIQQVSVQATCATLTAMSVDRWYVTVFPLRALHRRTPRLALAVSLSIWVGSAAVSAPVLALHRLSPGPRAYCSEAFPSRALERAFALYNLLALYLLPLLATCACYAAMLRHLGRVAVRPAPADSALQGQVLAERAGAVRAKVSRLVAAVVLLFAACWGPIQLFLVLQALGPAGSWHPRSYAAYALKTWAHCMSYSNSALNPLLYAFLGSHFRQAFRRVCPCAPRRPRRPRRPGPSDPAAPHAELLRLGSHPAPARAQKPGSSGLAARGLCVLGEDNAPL
How it was run: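 HEK293 cells stably expressing human KISS1R were loaded with calcium dye for 1 h at 37 C, then given compound; fluorescence (Ex/Em 480/540) was read kinetically for 3 min. Fifteen concentrations, triplicate.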

[4] = G protein-coupled receptor (GPCR) small molecule agonists, calcium flux assay: HEK293 wild type cell line counter screen (AID 1920065)
How it was run: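 Wild-type HEK293 cells plated 18 h, loaded with calcium dye 1 h at 37 C, then compounds added in agonist mode (ATP as positive control). Kinetic fluorescence Ex/Em 480/540 recorded 3 min at 1 sec intervals; 15 concentrations, triplicate.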

[5] = p53 small molecule agonists, cell-based qHTS assay with human liver microsomes (AID 1963577);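 further: p53 response element beta-lactamase reporter cells with liver microsomes plus NADPH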
How it was run: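 HLM-supplemented p53RE-bla reporter assay: 16 h compound exposure at 37 C, microsomes and NADPH each 0.5 mg/mL final, read by fluorescence intensity.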

[6] = p53 small molecule agonists, cell-based qHTS assay with human liver microsomes: qHTS cell viability counter screen (AID 1963579); further: nearly all actives have a fitted effect of over 45% in size
How it was run: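 Viability of p53RE-bla cells is measured as CellTiter-Glo luminescence following a 16 h, 37 C incubation with compound, liver microsomes from human donors and NADPH.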

[7] = p53 small molecule agonists, cell-based qHTS assay with rat liver microsomes: qHTS cell viability counter screen (AID 1963580); further: nearly all actives have a fitted effect of over 45% in size
How it was run: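 p53RE-bla HCT-116 cells (4,000/well) rested 5 h at 37 C, then given Tox21 compounds in DMSO with rat liver microsomes (0.5 mg/mL final) plus NADPH (0.5 mg/mL final) for 16 h at 37 C. Viability read by CellTiter-Glo luminescence after 30 min at room temperature.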

[8] = p53 small molecule agonists, cell-based qHTS assay: qHTS cell viability counter screen (AID 1963581); further: nearly all actives have a fitted effect of over 45% in size
How it was run: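 p53RE-bla HCT-116 cells, compounds added 5 h after plating and incubated 16 h at 37 C. Cytotoxicity measured in the same wells as intracellular ATP by CellTiter-Glo luminescence after 30 min at room temperature.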

[9] = p53 small molecule agonists, cell-based qHTS assay (AID 1963582; active means well fitted activation curve with a large enough effect in the signal ratio in the repeat runs, not every such curve was filed as active; the % refers to the signal ratio)
How it was run: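 p53RE-bla reporter cells, compounds added in DMSO after 5 h plating, incubated 16 h at 37 C. Beta-lactamase read via 2 h room-temperature LiveBLAzer B/G FRET substrate, fluorescence intensity.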

[10] = target: 5-hydroxytryptamine receptor 2A (Homo sapiens) (UniProt P28223); assay: 5-hydroxytryptamine receptor 2A (HTR2A) small molecule antagonists, cell-based qHTS assay (AID 1963586); further: nearly all actives have a fitted effect of over 45% in size
5-hydroxytryptamine receptor 2A (Homo sapiens), sequence (P28223 whole entry, looked up): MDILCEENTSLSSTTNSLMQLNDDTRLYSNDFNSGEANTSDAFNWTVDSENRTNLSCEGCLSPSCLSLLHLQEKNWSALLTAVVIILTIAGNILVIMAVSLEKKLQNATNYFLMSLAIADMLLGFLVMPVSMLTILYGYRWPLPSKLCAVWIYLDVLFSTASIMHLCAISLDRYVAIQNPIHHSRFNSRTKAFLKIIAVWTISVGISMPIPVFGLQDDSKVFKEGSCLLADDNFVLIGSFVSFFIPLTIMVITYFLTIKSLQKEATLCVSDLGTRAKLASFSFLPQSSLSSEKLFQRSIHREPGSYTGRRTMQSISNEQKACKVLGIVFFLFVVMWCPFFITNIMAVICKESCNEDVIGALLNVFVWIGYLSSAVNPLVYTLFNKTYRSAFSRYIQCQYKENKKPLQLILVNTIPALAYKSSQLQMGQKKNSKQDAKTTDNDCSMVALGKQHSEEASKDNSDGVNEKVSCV
How it was run: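 Antagonist-mode intracellular calcium assay: DOI (4 nM) added after 5 min compound pre-incubation at room temperature to dye-loaded HTR2A-CHO cells. Fluorescence followed for 3 min, sampled every second.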

[11] = target: 5-hydroxytryptamine receptor 2A (Homo sapiens) (UniProt P28223); assay: 5-hydroxytryptamine receptor 2A (HTR2A) small molecule agonists, cell-based qHTS assay (AID 1963587); further: nearly all actives have a fitted effect of over 30% in size
How it was run: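 HTR2A-CHO cells, plated 18 h at 37 C/5% CO2, dye-loaded 1 h at 37 C; compounds in DMSO added by pin tool (agonist mode). Intracellular calcium flux read as kinetic fluorescence on FDSS over 2 min at 1 s intervals.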

[12] = target: Muscarinic acetylcholine receptor M1 (Homo sapiens) (UniProt P11229); assay: Cholinergic receptor muscarinic 1 (CHRM1) small molecule antagonists, cell-based qHTS assay (AID 1963588); further: nearly all actives have a fitted effect of over 40% in size; further: potency means the concentration at half of the fitted maximal effect
Muscarinic acetylcholine receptor M1 (Homo sapiens), sequence (P11229 whole entry, looked up): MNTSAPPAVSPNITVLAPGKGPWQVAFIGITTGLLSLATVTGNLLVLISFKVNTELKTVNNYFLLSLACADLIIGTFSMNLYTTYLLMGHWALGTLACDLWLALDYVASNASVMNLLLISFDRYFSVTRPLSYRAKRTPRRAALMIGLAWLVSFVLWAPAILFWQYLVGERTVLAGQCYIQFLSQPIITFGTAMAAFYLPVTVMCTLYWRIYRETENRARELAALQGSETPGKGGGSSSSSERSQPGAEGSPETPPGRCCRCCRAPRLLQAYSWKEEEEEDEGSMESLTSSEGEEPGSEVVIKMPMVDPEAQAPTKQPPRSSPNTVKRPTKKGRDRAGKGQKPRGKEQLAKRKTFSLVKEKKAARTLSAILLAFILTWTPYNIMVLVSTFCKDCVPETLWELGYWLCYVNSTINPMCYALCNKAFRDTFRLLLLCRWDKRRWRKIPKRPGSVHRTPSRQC
How it was run: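 CHRM1-CHO calcium-flux assay, antagonist mode. Cells were seeded 18 h, dye-loaded 1 h at 37 C and given compound for 5 min at RT, then acetylcholine was added at 50nM. FDSS fluorescence was read 3 min; 15 concentrations, three runs.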

[13] = target: Muscarinic acetylcholine receptor M1 (Homo sapiens) (UniProt P11229); assay: Cholinergic receptor muscarinic 1 (CHRM1) small molecule agonists, cell-based qHTS assay (AID 1963589); further: nearly all actives have a fitted effect of over 35% in size
How it was run: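 CHO cells stably expressing human CHRM1 were loaded with calcium dye for 1 h at 37 C, then compound was added in agonist mode. Intracellular calcium fluorescence was followed kinetically at 1 s intervals. Fifteen concentrations were tested in three independent runs.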

[14] = cAMP Responsive Elements (CRE) small molecule agonists, cell-based qHTS assay (AID 1963590)
How it was run: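 CRE-bla HEK 293T cells, 2,000/well in DMEM with 10% dialyzed FBS and 25 mM HEPES, pre-incubated 18 h at 37 C, then exposed to compound 3 h at 37 C. Beta-lactamase reporter read with LiveBLAzer B/G FRET substrate after 2 h at room temperature.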

[15] = cAMP Responsive Elements (CRE) small molecule antagonists, cell-based qHTS assay (AID 1963591; active means well fitted inhibition curve with a large enough effect in the signal ratio in the repeat runs, not every such curve was filed as active; the % refers to the signal ratio)
How it was run: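 CRE-bla HEK293T cells plated 18 h, then given compound plus NKH477 at 0.25 uM final for 3 h at 37C. Beta-lactamase reporter read with LiveBLAzer B/G FRET substrate after 2 h at room temperature.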

[16] = target: Beta-2 adrenergic receptor (Homo sapiens) (UniProt P07550); assay: Adrenergic beta2 receptor (ADRB2) small molecule antagonists, cell-based qHTS assay (AID 1963592); further: series mostly up to about 92 µM; nearly all actives have a fitted effect of over 50% in size
Beta-2 adrenergic receptor (Homo sapiens), sequence (P07550 whole entry, looked up): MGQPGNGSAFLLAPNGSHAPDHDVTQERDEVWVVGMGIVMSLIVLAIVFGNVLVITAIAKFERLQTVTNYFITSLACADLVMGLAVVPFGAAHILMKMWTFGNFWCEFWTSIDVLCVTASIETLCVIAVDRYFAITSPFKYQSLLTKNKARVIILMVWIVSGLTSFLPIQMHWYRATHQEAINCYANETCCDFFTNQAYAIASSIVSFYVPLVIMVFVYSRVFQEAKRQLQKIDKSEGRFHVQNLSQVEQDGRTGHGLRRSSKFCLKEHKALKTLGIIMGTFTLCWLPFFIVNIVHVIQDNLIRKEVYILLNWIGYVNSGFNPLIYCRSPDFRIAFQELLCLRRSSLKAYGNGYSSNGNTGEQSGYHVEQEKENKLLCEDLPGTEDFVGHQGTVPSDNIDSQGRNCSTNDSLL
How it was run: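 Cells (CHO, stable ADRB2 overexpression) incubated 18-20hr at 37C; compounds added from DMSO; agonist mix (1nM isoproterenol, 100uM IBMX, 25uM Ro-20-1724) added; 0.5hr RT; d2-cAMP and anti-cAMP-cryptate added; 1hr RT; 665/615 nm read.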

[17] = target: Beta-2 adrenergic receptor (Homo sapiens) (UniProt P07550); assay: Adrenergic beta2 receptor (ADRB2) small molecule agonists, cell-based qHTS assay (AID 1963593);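 further: CHO cells stably overexpressing human ADRB2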
How it was run: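 CHO cells stably over-expressing ADRB2 were plated overnight at 37C, then dosed with compounds plus a stimulation mix containing 100uM IBMX and 25uM Ro-20-1724 for 0.5hr at room temperature. cAMP was measured by HTRF competition, 1hr.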

[18] = target: D(2) dopamine receptor (Homo sapiens) (UniProt P14416); assay: Dopamine D2 receptor (DRD2) small molecule agonists, cell-based qHTS assay (AID 1963594); further: nearly all actives have a fitted effect of over 35% in size
D(2) dopamine receptor (Homo sapiens), sequence (P14416 whole entry, looked up): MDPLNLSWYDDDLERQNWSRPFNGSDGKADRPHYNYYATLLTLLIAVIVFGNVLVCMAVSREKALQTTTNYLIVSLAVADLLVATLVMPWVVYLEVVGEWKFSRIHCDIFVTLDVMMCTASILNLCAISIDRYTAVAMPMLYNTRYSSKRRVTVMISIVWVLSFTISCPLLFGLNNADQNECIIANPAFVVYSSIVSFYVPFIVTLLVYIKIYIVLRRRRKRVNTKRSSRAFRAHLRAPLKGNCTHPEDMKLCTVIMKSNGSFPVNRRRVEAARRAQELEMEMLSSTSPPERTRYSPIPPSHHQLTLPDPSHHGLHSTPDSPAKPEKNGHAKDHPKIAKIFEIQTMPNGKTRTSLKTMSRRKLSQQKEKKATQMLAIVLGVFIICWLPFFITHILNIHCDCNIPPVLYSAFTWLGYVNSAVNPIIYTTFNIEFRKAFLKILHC
How it was run: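 HEK293 cells stably expressing DRD2 were cultured 24 h at 37 C, then given Ro20-1724 (0.1 mM final) and compounds for 10 min at room temperature. NKH477 (200nM) was then added for 30 min. cAMP was read by HTRF.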

[19] = target: D(2) dopamine receptor (Homo sapiens) (UniProt P14416); assay: Dopamine D2 receptor (DRD2) small molecule antagonists, cell-based qHTS assay (AID 1963595; active means well fitted inhibition curve with a large enough effect in the signal ratio in the repeat runs, with a control signal flat; the % refers to the signal ratio)
How it was run: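 Human DRD2 antagonist qHTS measuring cAMP by HTRF. The cells are exposed to compound for 10 min, then to NKH477 (200 nM) and quinpirole (12 nM) for 30 min at RT, with Ro20-1724 (0.1 mM) present throughout.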

[20] = p53 small molecule agonists, cell-based qHTS assay with rat liver microsomes (AID 1963578)
How it was run: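 Quantitative HTS of the Tox21 10K library: p53RE-bla cells, rat liver microsomes plus NADPH at 0.5 mg/mL final each, 16 h at 37 C, beta-lactamase fluorescence detection.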
On the % scale 0 is the no-effect control and ±100 the full control effect.

C1CC2OC2CC1C1CO1 (stereo not given)
inactive: Potency [1] | Potency [2] | Potency [3] | Potency [4] | Potency [5] | Potency [6] | Potency [7] | Potency [8] | Potency [9] | Potency [10] | Potency [11] | Potency [12] | Potency [13] | Potency [14] | Potency [15] | Potency [16] | Potency [17] | Potency [18] | Potency [19]

Brc1c(Br)c(Br)c(Oc2c(Br)c(Br)c(Br)c(Br)c2Br)c(Br)c1Br
inactive: activity change, negative = cytotoxicity [1] -0.108% [at 19 µM] | activity change [2] -0.419% [at 11.8 µM, stronger effect = higher value] | activation [3] -2.44% [at 15.8 µM] | activation [4] 1.15% [at 11.8 µM] | activation [5] -0.0858% [at 13.5 µM] | activation [20] 0.633% [at 13.6 µM] | activity change, negative = cytotoxicity [6] 1.7% [at 13.5 µM] | activity change, negative = cytotoxicity [8] 13.8% [at 13.5 µM] | activity, negative = inhibition [10] 9.26% [at 12.7 µM] | activation [11] 1.53% [at 15.9 µM] | activity, negative = inhibition [12] -22.2% [at 12.6 µM] | activation [13] -0.663% [at 15.8 µM] | activation [14] 0.588% [at 19 µM] | activity change, negative = inhibition [15] -8.08% [at 18.9 µM] | activity change, negative = inhibition [16] 1.07% [at 19 µM] | activation [17] -14.9% [at 19 µM] | activation [18] 4.7% [at 19 µM] | activity change, negative = inhibition [19] 0.371% [at 18.9 µM]

Cc1ncc(CNC(=O)N(CCCl)N=O)c(N)n1
inactive: Potency [1] | Potency [2] | Potency [3] | Potency [4] | Potency [5] | Potency [6] | Potency [7] | Potency [8] | Potency [9] | Potency [10] | Potency [11] | Potency [12] | Potency [13] | Potency [14] | Potency [15] | Potency [16] | Potency [17] | Potency [19]

CCC(=O)O[C@H]1CC[C@H]2[C@@H]3CCC4=CC(=O)CC[C@]4(C)[C@H]3CC[C@]12C
inactive: Potency [1] | Potency [2] | Potency [3] | Potency [4] | Potency [5] | Potency [20] | Potency [6] | Potency [7] | Potency [8] | Potency [11] | Potency [16] | Potency [17] | Potency [18] | Potency [19]
active: Potency [12] 5.3 µM and 4.6 µM

Nc1ccncc1
inactive: Potency [1] | Potency [2] | Potency [3] | Potency [4] | Potency [20] | Potency [6] | Potency [7] | Potency [8] | Potency [9] | Potency [10] | Potency [11] | Potency [12] | Potency [13] | Potency [14] | Potency [15] | Potency [16] | Potency [17] | Potency [18] | Potency [19]

O=[N+]([O-])/C=C/c1ccccc1
active: Potency [1] 17.5 µM and 27.3 µM
inactive: Potency [3] | Potency [4] | Potency [5] | Potency [20] | Potency [6] | Potency [7] | Potency [8] | Potency [11] | Potency [12] | Potency [13] | Potency [16] | Potency [17] | Potency [18] | Potency [19]

CCCC[n+]1cccc(C)c1
inactive: Potency [2] | Potency [3] | Potency [4] | Potency [5] | Potency [20] | Potency [6] | Potency [7] | Potency [8] | Potency [9] | Potency [10] | Potency [11] | Potency [12] | Potency [13] | Potency [14] | Potency [15] | Potency [16] | Potency [17] | Potency [18]

O=C(O)C(Cl)Cl
inactive: Potency [1] | Potency [2] | Potency [3] | Potency [4] | Potency [6] | Potency [7] | Potency [8] | Potency [10] | Potency [11] | Potency [13] | Potency [16] | Potency [18] | Potency [19]

Source: PubChem BioAssay (Tox21)
